Bioassay records (PubChem)
Most compounds without a hit are left out; they make up all but 10% or so of the library.
Six1-Eya2 inh – Six1/Eya2 interaction inhibition; Q15475+O00167; AlphaScreen GST-Six1/His-Eya2 binding, biochemical; hits give low values; activity change, % (concentration not given with the values); 0.56% of 360,000 active; in the data active = activity change below about -65%; inconclusive = mostly about -30% to -63%; note: % is set by controls: 0 for no effect and ±100 for the full control effect
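AlphaScreen with GST-Six1 and His-Eya2 (5X mix: 250 nM and 500 nM), glutathione donor and nickel acceptor beads; buffer 50 mM Tris pH 8.0, 300 mM NaCl, 1 mM TCEP; 1 h at 37 C in the dark.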
G9a block – G9a (human) methyltransferase inhibition; Potency, µM (series often up to 102 µM), for inactives: at the highest dose activity, negative = inhibition, hits mostly inhibitors; Q96KQ7; AID 504332; G9a H3K9 monomethylation, AlphaScreen, 2 h; 8.8% of 350,000 active; note: potency is the fitted concentration of half-maximal effect; % is set by controls: 0 for no effect and ±100 for the full control effect; nearly all actives have a fitted effect of over 75% in size
Target sequence (Q96KQ7 913-1193 limits assumed): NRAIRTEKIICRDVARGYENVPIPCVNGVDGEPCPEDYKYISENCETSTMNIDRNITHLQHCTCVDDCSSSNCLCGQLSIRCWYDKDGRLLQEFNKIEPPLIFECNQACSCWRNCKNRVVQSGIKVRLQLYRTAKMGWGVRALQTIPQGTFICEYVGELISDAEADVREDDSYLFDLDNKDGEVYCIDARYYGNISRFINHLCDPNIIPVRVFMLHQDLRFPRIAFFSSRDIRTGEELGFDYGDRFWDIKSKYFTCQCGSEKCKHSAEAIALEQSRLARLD
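Methyltransferase reactions run at room temperature for 2 h (20 nM enzyme, 500 nM biotin-H3K9 peptide, 20 uM SAM) after a 15 min compound preincubation; product detected by AlphaScreen beads and anti-H3K9me1 antibody.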
BAZ2B inh – BAZ2B (human) inhibition | AlphaScreen BAZ2B-H3K14Ac peptide displacement | Potency, µM (doses to about 114 µM), for inactives: at the top dose activity change, negative = inhibition, usual class: inhibitors | 4.4% of 360,000 active; note: potency is the fitted concentration of half-maximal effect; % is set by controls: 0 for no effect and ±100 for the full control effect; nearly all actives have a fitted effect of over 60% in size
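BAZ2B (50 nM) with biotin-H3(5-23)K14Ac peptide (50 nM) in PBS pH 7.4, 0.01% Tween-20, preformed 30 min, then compound 30 min at room temperature; top concentration 110uM. AlphaScreen streptavidin donor/nickel chelate acceptor beads (10 ug/mL final), 20 min dark, signal read.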
CtBP-E1A blk – inhibitors of CtBP/E1A interaction | AlphaScreen GST-E1A/His-CtBP binding, 1536-well; hits give low values | activity change, % (test concentration not listed) | 0.49% of 340,000 active; in the data active = activity change below about -65%; inconclusive = mostly about -30% to -63%; note: % is set by controls: 0 for no effect and ±100 for the full control effect
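Homogeneous bead-based format: GST-tagged E1A captured on glutathione donor beads, His-tagged CtBP on nickel acceptor beads; compounds precede bead addition by 2 h at 37 °C.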
JMJD2A Tudor – blocks the human JMJD2A Tudor domain. O75164. AlphaScreen JMJD2A-Tudor / H3K4me3 peptide binding. Potency, µM (highest dose often 114 µM), without a hit: top-dose activity change, negative = inhibition, actives largely listed as inhibitors. 4.4% of 390,000 active. AID 504339; note: potency is the fitted concentration of half-maximal effect; % is set by controls: 0 for no effect and ±100 for the full control effect; nearly all actives have a fitted effect of over 50% in size
HP1b binding inh – blocks HP1-beta chromodomain binding to methylated histone tails | P83916 | AlphaScreen HP1-beta / biotin-H3K9me3 peptide binding | Potency, µM (series often up to 114 µM), for the others: top-dose activity change, negative = inhibition, most hits filed as inhibitors | 0.56% of 390,000 active | AID 540317; note: potency is the fitted concentration of half-maximal effect; nearly all actives have a fitted effect of over 70% in size
Target sequence (P83916 whole entry, looked up): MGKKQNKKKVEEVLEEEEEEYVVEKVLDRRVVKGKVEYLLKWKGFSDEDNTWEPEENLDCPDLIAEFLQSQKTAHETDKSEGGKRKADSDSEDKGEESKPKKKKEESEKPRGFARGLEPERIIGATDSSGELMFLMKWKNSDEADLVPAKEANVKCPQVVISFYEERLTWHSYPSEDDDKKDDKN
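Compound inhibition of the preformed complex between 50 nM HP1-beta and 50 nM biotinylated H3K9me3 peptide was read by AlphaScreen. Buffer was PBS pH 7.4 with 0.01% Tween-20. Incubations ran 30 min at room temperature, with 10 ug/mL donor/acceptor beads.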
* = called active by the depositor; ? = inconclusive; nt = not tested or not shown; ! = not active in a repeat; [ ] = another dose, or the depositor's remark. Unless noted, calls come from the whole dose curve; as a rule, active = well fitted inhibition curve with a large enough effect; inconclusive = small, poorly fitted or top-dose-only effect; inactive = no such curve, though single readings can be large or run the other way.

SMILES	Six1-Eya2 inh	G9a block	BAZ2B inh	CtBP-E1A blk	JMJD2A Tudor	HP1b binding inh
Cn1cc(S(=O)(=O)N2CCCCCC2)cc1C(=O)Nc1ccc(Cl)c(C(F)(F)F)c1	nt	3%[59 µM]	?	nt	4%	31%[57 µM]
CN1/C(=C/c2cccc[n+]2CCO)Sc2ccccc21	12	45µM*	56µM*	-5	?	-13%
N#CCCN1CCN(S(=O)(=O)c2ccc(S(=O)(=O)NC3CCCC3)cc2)CC1	9	35µM*	7%	3	-6%	36%
O=C(Cn1c(N2CCN(c3ccccc3)CC2)nc2ccccc21)c1ccccc1	-5	50µM*	-11%	-5	-5%	14%
CC(=S)/C=C1\Sc2ccccc2N1C	-18	?	50µM*	-1	?	?
O=C(Nc1cccc(C(=O)O)c1)/C(=C\C=C\c1ccccc1)NC(=O)c1ccccc1	4	?	-18%	2	-1%	34%
O=S(=O)(Nc1nc2ccccc2nc1Nc1ccc2c(c1)OCO2)c1ccccc1	-1	40µM*	-4%	0	-11%	3%
C/C(=N/NS(=O)(=O)c1ccc(F)cc1)c1ccncc1	3	22µM*	-14%	6	-22%	32%
Cn1cc(CN(CCCN2CCOCC2)C(=S)Nc2cccc(Cl)c2)c2ccccc21	-12	79µM*	?	-14	?	-24%
COC(=O)CNc1ccc2c(c1)OCO2	11	8.9µM*	-32%	-2	?	-21%
Cc1cc(F)ccc1NCc1cccnc1	-1	4%[12.7 µM]	-33%	0	-19%[57.1 µM]	?
NC(=O)CSc1oc(-c2ccco2)nc1S(=O)(=O)c1ccc(Cl)cc1	-6	32µM*	-25%	17	-19%	11%
COc1ccc(CC(=O)NCc2nnc(SCc3ccc(C)cc3)n2C)cc1	3	8%	-4%	-4	-20%	18%
CCc1c(-c2ccccc2F)ncn1Cc1cccc(-c2ccccc2)c1	-15	nt	nt	4	nt	nt
COc1ccc(/C=C/C(=O)OCC(=O)NCc2ccco2)cc1OC	-21	23%[59 µM]	?	2	-26%	-5%
CCN(CC)S(=O)(=O)c1ccc(O)c(NC(=O)c2cc(-c3cc(OC)c(OC)c(OC)c3)nc3ccccc23)c1	1	7.9µM*	-21%	-4	?	-36%
CC(=O)c1ccc(NC(=O)CSc2nnc3ccc(-c4ccc(Br)cc4)nn23)cc1	nt	11%[59 µM]	2%	nt	-4%	-4%
CCOc1cc(/C=C2\CN(CC)C/C(=C\c3ccc(O)c(OCC)c3)C2=O)ccc1O	3	28µM*	50µM*	4	56µM*	-20%[57 µM]
COc1ccc(N2CC(C(=O)Nc3nnc(SCC(=O)N4CCOCC4)s3)CC2=O)cc1 (centres undefined)	-13	35µM*	-23%	-7	-26%	5%
C/C(=N\NC(=O)c1cccnc1)c1ccc(OC2OCCOC2Oc2ccc(/C(C)=N/NC(=O)c3cccnc3)cc2)cc1 (centres undefined)	0	27%	-18%	0	14µM*	?
COCCN(C(=O)c1ccc(-c2ccc([N+](=O)[O-])cc2)o1)c1c(N)n(CC(C)C)c(=O)[nH]c1=O	-5	45µM*	-1%	2	-15%	23%
O=C1c2ccccc2C(=O)N1c1ccncc1	nt	nt	nt	nt	-6%	nt
O=C(Cn1cnc2cc([N+](=O)[O-])ccc2c1=O)Nc1ccc2c(c1)OCO2	-19	40µM*	?	-25	-17%	22%
CCCc1cn(CC(C)n2c(=O)c3ccccc3n2Cc2cc(C(C)C)no2)nn1 (centres undefined)	1	nt	nt	5	nt	nt
CC1CCc2onc(C(=O)Nc3ccc(Cl)cc3)c2C1 (centres undefined)	nt	-12%[59 µM]	12%[57.1 µM]	nt	-2%	22%
CC(=O)Nc1sc(N/N=C\c2ccccc2)nc1-c1cccs1	-4	11µM*	?	0	20µM*	50µM*
COc1ccc(Nc2nc(=O)c3cc([N+](=O)[O-])ccc3s2)cc1	2	?	79µM*	1	-21%	42%
O=[N+]([O-])c1ccccc1S(=O)(=O)NC1CC2CCC1C2 (centres undefined)	-8	3%	8%	-1	-20%	24%
